Screening data as filed in PubChem.
VHR inh color = blocks the human dual specificity phosphatase VHR1. P51452. recombinant VHR phosphatase, colorimetric substrate read-out. inhibition, % at 20 µM. 50,000 tested, 0.7% active; in the data active means inhibition above about 60%
Target sequence (P51452 whole entry, looked up): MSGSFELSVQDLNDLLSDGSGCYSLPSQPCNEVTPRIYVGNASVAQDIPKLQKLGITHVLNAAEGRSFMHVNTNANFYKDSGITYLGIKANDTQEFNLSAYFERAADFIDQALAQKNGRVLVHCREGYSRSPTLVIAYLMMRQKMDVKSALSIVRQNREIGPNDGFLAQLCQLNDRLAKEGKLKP
An asterisk follows results filed as active. Shown is part of a subset that was picked to be rich in hits.

How did CCC(CO)N=Cc1c(O)n(-c2c(Cl)cccc2Cl)c2ccccc12 (stereo not given) do in these assays?
VHR inh color: 98*

How did CCOc1ccc(Nc2nc(-c3ccccn3)cs2)cc1 do in these assays?
VHR inh color: -11

How did CCC(=O)N1c2ccccc2NC2=C(C(=O)CC(c3ccccc3)C2)C1c1ccc([N+](=O)[O-])cc1 (stereo not given) do in these assays?
VHR inh color: 10

What do the screens show for `Cc1cc2c(cc1C)CN(c1cccc(C(=O)NN)c1)C2`?
VHR inh color: 49

What do the screens show for `COc1ccc(NC(=O)CN(c2ccc(C)cc2)S(C)(=O)=O)cc1`?
VHR inh color: 7

Results for CC(C)c1ccc(/C=C2\SC(=S)NC2=O)cc1[N+](=O)[O-] ?
VHR inh color: 79*

Results for CCOc1ccc(C(=S)N2CCOCC2)cc1 ?
VHR inh color: 6

How did COc1ccccc1NC(=O)c1c(N)sc2c1CCC2 do in these assays?
VHR inh color: -11

Results for COc1ccc(N2Cc3ccc(C(=O)NN)cc3C2)cc1 ?
VHR inh color: 94*

What do the screens show for `O=C(c1cccc(F)c1)N1CCN(c2cc(N3CCCC3)c(F)cc2[N+](=O)[O-])CC1`?
VHR inh color: 8

How did COc1ccc(Cl)cc1NC(=O)CC(C)C do in these assays?
VHR inh color: 1

What do the screens show for `COC(=O)CN1C(=O)/C(=C\c2ccc(C)cc2)SC1=S`?
VHR inh color: 13

Results for COc1ccc(/C=C2\C=C(c3ccc(Cl)cc3)OC2=O)cc1OC ?
VHR inh color: 12

How did O=C(O)C1Nc2ccc3ccccc3c2C2C=CCC12 (stereo not given) do in these assays?
VHR inh color: 92*

Results for COCCNC(=O)CC12CC3CC(C1)CC(CC(=O)NCCOC)(C3)C2 ?
VHR inh color: -19

Results for O=Cc1ccc(Oc2ncnc3ccccc23)cc1 ?
VHR inh color: 97*

Results for N#C/C(=N/Nc1cccc(C(F)(F)F)c1)c1nc(-c2ccccc2)cs1 ?
VHR inh color: -4

How did C=CCN1C(=O)/C(=C\c2cccc(OS(=O)(=O)c3ccc(C)cc3)c2)SC1=S do in these assays?
VHR inh color: -10

What do the screens show for `Cc1cccc(N2CCN(S(C)(=O)=O)CC2)c1C`?
VHR inh color: -2

Results for CCOC(=O)C1=NNC2C(=O)N(c3cccc(Br)c3)C(=O)C12 (stereo not given) ?
VHR inh color: -20

How did Cc1ccc(Cl)cc1NC(=O)COc1cccc(C)c1C do in these assays?
VHR inh color: -14

What do the screens show for `O=C(CC1CCCCC1)Nc1ccccc1`?
VHR inh color: 97*

How did CC1=C(C(=O)OCCC#N)C(c2cc3c(cc2Br)OCO3)NC(=O)N1 (stereo not given) do in these assays?
VHR inh color: -25

How did Cc1ccc(N=C2NC(=O)/C(=C/c3cccc(O)c3)S2)cc1Cl do in these assays?
VHR inh color: 12

How did COC(=O)c1ccccc1NC(=O)/C=C/c1ccccc1Cl do in these assays?
VHR inh color: 53

Results for COc1ccc(NC(=S)NC(=O)c2cccs2)cc1 ?
VHR inh color: -8

Results for CC(C)c1nn2c(N)c(C=C3C=CC(=O)C=C3)c(=O)nc2s1 ?
VHR inh color: 1

Results for COC(=O)C1C2C(=O)N(c3ccc([N+](=O)[O-])cc3)C(=O)C12c1ccc(C)cc1 (stereo not given) ?
VHR inh color: 116*

What do the screens show for `O=C(Nn1c(=O)c2cc3c(=O)n(NC(=O)c4ccc(O)cc4)c(=O)c3cc2c1=O)c1ccc(O)cc1`?
VHR inh color: -4

How did CCc1ccc(S(=O)(=O)Nc2cc3c(C(=O)O)c(C)oc3c3ccccc23)cc1 do in these assays?
VHR inh color: -18

Results for Cc1ccc(N(CC(=O)NC2CCCC2)S(=O)(=O)c2ccccc2)cc1 ?
VHR inh color: 1

What do the screens show for `NS(=O)(=O)c1ccc(NC(=O)CCCN2C(=O)/C(=C/c3ccc(Cl)cc3)SC2=S)cc1`?
VHR inh color: 8

Results for COc1ccc(C2C3C(=O)N(c4ccccc4)C(=O)C3N3CCCN23)cc1 (stereo not given) ?
VHR inh color: 89*

How did COc1cccc(NC(=O)Cc2ccccc2[N+](=O)[O-])c1 do in these assays?
VHR inh color: 8

How did Cc1onc(-c2c(Cl)cccc2Cl)c1C(=O)N1CCN(c2cccc(Cl)c2)CC1 do in these assays?
VHR inh color: -19

How did COC(=O)c1ccc(/C=C2/C(=O)NN(c3ccccc3)C2=O)cc1 do in these assays?
VHR inh color: -10

Results for CCCCOc1ccccc1NC(=O)C(c1ccccc1)c1ccccc1 ?
VHR inh color: 7

Results for O=C(O)C(Cc1ccccc1)N1C(=O)/C(=C/C=C/c2ccccc2)SC1=S (stereo not given) ?
VHR inh color: 92*

How did COC(=O)c1ccc(NC(=O)C2(C)CC3c4ccccc4C2c2ccccc23)cc1 (stereo not given) do in these assays?
VHR inh color: -4

Results for Cc1ccc(N(CC(=O)NC2CCCC2)S(=O)(=O)c2ccc(F)cc2)cc1 ?
VHR inh color: -35

Results for COc1ccc(S(=O)(=O)N(CCc2ccccc2)CC(=O)NCc2ccc(Cl)cc2)cc1 ?
VHR inh color: 3

What do the screens show for `O=c1[nH]c(=S)[nH]c2sc3c(c12)CCN(Cc1ccccc1)C3`?
VHR inh color: 51

How did O=C(NC(=S)NC1CCSC1=O)c1ccco1 (stereo not given) do in these assays?
VHR inh color: -5

How did COc1ccc(C2=C/C(=C/c3ccc(I)o3)C(=O)O2)cc1 do in these assays?
VHR inh color: 1

Results for CC1(C)C(C(=O)Nc2cccc3ccccc23)C1(C)C ?
VHR inh color: -9

Results for Cc1ccc(C)n1-c1ccc(C(=O)O)c(O)c1 ?
VHR inh color: 97*

Results for C(/C=C/c1ccco1)=N/N1CCN(c2ccccc2)CC1 ?
VHR inh color: 41

What do the screens show for `O=C(c1ccc(F)cc1)N1CCN(Cc2ccc3c(c2)OCO3)CC1`?
VHR inh color: 0

How did COc1ccc(-c2cc(C(=O)NCCc3ccc(OC)c(OC)c3)c3ccccc3n2)c(OC)c1 do in these assays?
VHR inh color: -41

What do the screens show for `Cc1nc2ncccn2c1-c1csc(Nc2cccc(O)c2)n1`?
VHR inh color: 61

Results for Cc1cc(=O)oc2cc(OC/C(=N\O)c3ccc(Cl)cc3)c(Cl)cc12 ?
VHR inh color: 106*

What do the screens show for `CCn1c(O)c(N=NC(=O)c2ccccc2Cl)c2ccccc21`?
VHR inh color: -10

How did O=C1NC(=S)S/C1=C\c1ccc(N2CCCCC2)c([N+](=O)[O-])c1 do in these assays?
VHR inh color: -37

Results for Cc1cc(=O)[nH]c2cc(-c3ccccc3)nn12 ?
VHR inh color: 97*

How did COc1ccccc1N1CCN(C(=O)N2CCOCC2)CC1 do in these assays?
VHR inh color: -4

Results for CN(C)c1ccc(C2Nc3ccc(C(=O)c4ccccc4)cc3NC3=C2C(=O)CCC3)cc1 (stereo not given) ?
VHR inh color: 17

What do the screens show for `CCOC(=O)C1=C(O)/C(=C/c2cccc(OC)c2O)N=C1C`?
VHR inh color: 2
